What was measured:
Details in all cases: concentration: 1 μM, replicates: in singlicate; n = 1
TAOK1 = tested on: TAOK1
TAOK2 = tested on: TAOK2
TAOK3 = tested on: TAOK3
TBK1 = tested on: TBK1
TEC = tested on: TEC
TESK1 = tested on: TESK1
TGFBR1 = tested on: TGFBR1
TGFBR2 = tested on: TGFBR2
TIE1 = tested on: TIE1
TIE2 = tested on: T1, TIE2
T1 construct: gene TEK
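Note: KINOMEscan kinase panel screen.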

Row | Structure (SMILES) | %Inh (TAOK1) [%] | %Inh (TAOK2) [%] | %Inh (TAOK3) [%] | %Inh (TBK1) [%] | %Inh (TEC) [%] | %Inh (TESK1) [%] | %Inh (TGFBR1) [%] | %Inh (TGFBR2) [%] | %Inh (TIE1) [%] | %Inh (TIE2) [%]
1 | Nc1nccc(-c2c(-c3ccc(F)cc3)ncn2C2CCN(Cc3ccccc3)CC2)n1 [SB-219980] | 31 | 0 | 10 | 0 | 0 | 0 | 7 | 12 | 1 | 0
2 | Cc1c(Cn2c3ccccc3n3c(=O)cc(N4CCOCC4)nc23)cccc1C(F)(F)F [GSK2306394] | 0 | 0 | 0 | 13 | 1 | 0 | 0 | 10 | 6 | 0
3 | CC(C)c1ccc(O)cc1Nc1ccnc2ccc(C(F)(F)F)cc12 [GW482059] | 0 | 0 | 4 | 0 | 0 | 0 | 0 | 15 | 13 | 0
4 | COc1ccc(Nc2nccc(N3CCC(NC(=O)C(C)c4ccc(Cl)cc4)C3)n2)cc1 (centres unmarked) [GSK1379735] | 0 | 0 | 0 | 4 | 14 | 3 | 23 | 0 | 35 | 8
5 | O=C(Nc1n[nH]c2nc(-c3cccs3)c(Br)cc12)C1CC1 [SB-735297] | 10 | 0 | 0 | 33 | 0 | 19 | 0 | 0 | 0 | 12
